Results: PubChem BioAssay AID1578 (Sanford-Burnham Center for Chemical Genomics, 2009)
Out of some 290,000 compounds screened, about 3,000 (1%) were called active. Rule as the data show it: active = inhibition mostly above about 36% (no sharp cut-off); inactive = mostly below about 34%. Shown is part of a subset that was picked to be rich in actives.

test: inhibition of NOD1-driven NF-kB reporter – cell-based, luminescence, uHTS, primary screen (AID 1578); details: NOD1-driven NF-kB luciferase reporter cells, at 4 µM, stronger effect = higher value;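 also: HEK-293T reporter cells stimulated with the NOD1 agonist gamma-tri-DAP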

Compound	inhibition
Cc1nn(C)c(C(=O)Nc2ccc(Br)cc2F)c1Br	46% (inactive)
Cc1cccc(N(CC(=O)NC2CCCCC2)C(=O)CCCC(=O)Nc2ccccn2)c1	-26.2% (inactive)
CCNc1oc(/C=C/c2ccc(OCC)cc2)nc1C#N	64.9% (active)
COc1ccc(Br)cc1CNC(=O)CN1C(=O)C(c2ccccc2)Oc2cccnc21 (configuration not stated)	18.1% (inactive)
O=C(C1COc2ccccc2O1)N1CCc2ccccc21 (configuration not stated)	-44.3% (inactive)
Cn1c(O)c(C=Nc2ccc(Br)cc2)sc1=O	53.6% (active)
N/C(=N\OCc1ccc([N+](=O)[O-])cc1)c1ccncc1	-27.7% (inactive)
CC(C)Cc1ccc(C(C)C(=O)O)cc1 (configuration not stated)	-13.2% (inactive)
Nc1cccnc1S(=O)(=O)c1ccccc1	-2.3% (inactive)
CCc1c(C)c(C#N)c2nc3ccccc3n2c1N(C)C	2% (inactive)
CCOC(=O)N1CCN(C(=O)c2cccc(F)c2)CC1	-43.9% (inactive)
Cn1cc(C(=O)NS(=O)(=O)Nc2ccc(Br)cn2)c2ccccc21	-29% (inactive)
Cc1ccc(-n2cc(-c3ccccc3)c3c(N4CCOCC4)ncnc32)cc1	20.2% (inactive)
O=C(Nc1cccc(C(=O)O)c1)Nc1ccc2c(c1)OCO2	74.1% (active)
Cc1cc(/C=N/Nc2nc(N)ncc2[N+](=O)[O-])c(C)n1-c1cccc(C(F)(F)F)c1	-14.7% (inactive)
Cc1nn(C)c(Oc2ccccc2)c1CCNS(=O)(=O)c1ccccc1	14.8% (inactive)
CN(C)c1ccc(/C=N/Nc2nncc3ccccc23)cc1	15% (inactive)
CN1C/C(=C/c2cccnc2)C(=O)/C(=C/c2cccnc2)C1	37% (inactive)
O=C(CN1CCCc2ccccc21)NC(=O)NCc1ccccc1	-4.3% (inactive)
O=C(NCCc1ccccc1)c1ccc(CS(=O)Cc2cccc(Cl)c2)o1 (configuration not stated)	-20.6% (inactive)
CCC(=O)c1ccc(OCC(=O)Nc2ccc(N3CCOCC3)cc2N2CCOCC2)cc1	-43.2% (inactive)
CCc1cc2c3c(c1)C(C)CC(C)(C)N3C(=O)C2=O (configuration not stated)	-3.6% (inactive)
CN(C)c1nc(/C=C(\C#N)C(N)=O)c(Cl)n1-c1ccc(F)cc1	-6.6% (inactive)
CC(C)CC(=O)N/N=C/c1c(N)n(C)c(=O)n(C)c1=O	-7.7% (inactive)
CCOC(=O)C1CCCN(CCC(=O)Nc2cccc(C)c2)C1 (configuration not stated)	-37.8% (inactive)
Cc1ccc(C(=O)NCCCNC(=O)c2ccc(Cl)cc2)cn1	-10.8% (inactive)
CCNS(=O)(=O)c1ccc(CCC(=O)Nc2cc(Cl)ccc2Oc2ccccc2)cc1	34% (inactive)
